Active and inactive are the calls of the source.
Key:
[1] = test system: Plasmodium falciparum Sir2 (PF13_0152, Sir2A); test: pfSir2 binders on small-molecule microarrays, primary screen, biochemical, small-molecule microarray, 635 nm fluorescence (AID 1098); conditions: small-molecule microarray binding, fluorescence 635 nm; higher = more signal;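 further: score merges spot fluorescence intensity with its signal-to-noise ratio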
[2] = small-molecule microarray binders of probe aDKK1, primary screen, biochemical, biotinylated probe, 635/667 nm fluorescence (AID 1099); conditions: higher = more signal;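 further: score merges 667nm spot fluorescence with signal to noise across triplicate slides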
[3] = small-molecule microarray binders of probe aCHRDL2, primary screen, biochemical, biotinylated probe, 635/667 nm fluorescence (AID 1100); conditions: higher = more signal
[4] = splicing luciferase reporter signal modulators, primary screen, spliceosome inhibition project, cell-based, HEK293, splice +/- reporter (AID 1101); conditions: luminescence, 24 h, higher = more signal, called active from +8 up or from −8 down;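 further: HEK293 cells carrying a splicing-competent luciferase reporter gene; test concentration not given here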
[5] = molecular target: Fibroblast growth factor 10 (Homo sapiens) (UniProt O15520); test: FGF10 binders on small-molecule microarrays, primary screen, biochemical, small-molecule microarray, 635 nm fluorescence (AID 1102); conditions: FGF10 binding, fluorescence 635 nm, higher = more signal
[6] = test system: glycogen synthase kinase-3 (GSK3A per assay name; protocol says GSK3B); test: GSK3 binders on small-molecule microarrays, primary screen, biochemical, small-molecule microarray, 635 nm fluorescence, GSK3A (AID 1103); conditions: small-molecule microarray binding, fluorescence 635 nm; higher = more signal; further: the record names both GSK3A and GSK3B
[7] = molecular target: Epidermal growth factor receptor (Homo sapiens) (UniProt P00533); test: EGFR binders on small-molecule microarrays, primary screen, biochemical, small-molecule microarray, 635 nm fluorescence (AID 1104); conditions: EGFR binding, higher = more signal;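 further: score merges 667 nm emission intensity with spot signal to noise over triplicate slides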
[8] = molecular target: Follistatin-related protein 3 (Homo sapiens) (UniProt O95633); test: FSTL3 binders on small-molecule microarrays, primary screen, biochemical, small-molecule microarray, 635 nm fluorescence (AID 1105); conditions: FSTL3 binding, higher = more signal;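 further: score merges emission near 667 nm and signal to noise per printed spot across three slides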
[9] = molecular target: Dickkopf-related protein 1 (Homo sapiens) (UniProt O94907); test: DKK1 binders on small-molecule microarrays, primary screen, biochemical, small-molecule microarray, 635 nm fluorescence scan (AID 1106); conditions: DKK1 binding, higher = more signal;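 further: score merges emission near 667 nm with signal to noise over three replicate slides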
[10] = test system: Inhibin beta A chain (activin A); test: INHBA (activin A) binders on microarrays, primary screen, biochemical, small-molecule microarray, 635 nm fluorescence scan (AID 1107); conditions: small-molecule microarray binding, higher = more signal;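 further: mouse activin A protein probed at 4.33 µg/mL on printed slides; score merges bound-protein fluorescence near 667 nm with spot signal-to-noise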
[11] = test system: Human papillomavirus type 1a protein E7 (residues 44-93); test: HPV1a E7 fragment binders on microarrays, primary screen, biochemical, small-molecule microarray, residues 44-93, 635 nm fluorescence (AID 1108); conditions: small-molecule microarray binding, fluorescence 635 nm; higher = more signal;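 further: E7 fragment applied at 1 µg/mL in TBST for 1 h at 4 C; score combines spot fluorescence with its signal to noise ratio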
[12] = modulators of HCV replicon luciferase signal, primary screen, HCV replication inhibitor project, Huh7 cells, luciferase reporter (AID 1109); conditions: 48 h, higher = more signal;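 further: huh7 hepatoma cells harbouring a luciferase neomycin HCV replicon reporter; luciferase luminescence as measure of HCV replicon replication; test concentration not given here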
[13] = molecular target: Left-right determination factor 2 (Homo sapiens) (UniProt O00292); test: LEFTY2 binders on small-molecule microarrays, primary screen, biochemical, small-molecule microarray, 635 nm fluorescence scan (AID 1110); conditions: LEFTY2 binding, higher = more signal
[14] = molecular target: Calmodulin-1 (Homo sapiens) (UniProt P0DP23); test: CALM1 binders on microarrays, EGTA buffer, profiling panel, biochemical, small-molecule microarray, Cy5-labelled CALM1 (AID 1111); conditions: Cy5-CALM1 binding fluorescence, higher = more signal;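 further: labelled calmodulin applied in Tris saline Tween buffer holding calcium plus EGTA and DTT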
[15] = molecular target: Calmodulin-1 (Homo sapiens) (UniProt P0DP23); test: calcium-bound CALM1 binders on microarrays, profiling panel, artefact control for SMM control-protein annotation, biochemical, small-molecule microarray, Cy5-labelled CALM1, plus calcium (AID 1112); conditions: Cy5-CALM1 binding fluorescence, higher = more signal;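 further: score merges spot fluorescence with signal to noise from triplicate slides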
[16] = small-molecule microarray binders of probe aWnt5a, primary screen, biochemical, biotinylated probe, 635/667 nm fluorescence (AID 1113); conditions: higher = more signal;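 further: score merges 667 nm fluorescence intensity with signal-to-noise per printed feature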
[17] = small-molecule microarray binders of probe aShh, primary screen, biochemical, biotinylated probe, 635/667 nm fluorescence (AID 1114); conditions: higher = more signal;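 further: probe is biotin-labelled aShh protein from a stem cell growth factor screen; measures binding of labelled protein to compounds printed on the slide; score merges feature fluorescence at 667 nm with signal-to-noise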
[18] = small-molecule microarray binders of probe aNog, primary screen, biochemical, biotinylated probe, 635/667 nm fluorescence (AID 1115); conditions: higher = more signal;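 further: probe is biotinylated aNog protein used at 0.15 µg/mL for 1 h at 4 C; z-score combines 667 nm fluorescence of each spot with its signal to noise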
[19] = molecular target: Torsin-1A-interacting protein 1 (Homo sapiens) (UniProt Q5JTV8); test: LAP1 binders from COS7 cell lysate, primary screen, small-molecule microarray, 635/667 nm fluorescence (AID 1116); conditions: COS7-hLAP1 lysate binding, 635 nm fluorescence, higher = more signal
[20] = molecular target: Alpha-bungarotoxin (Bungarus multicinctus) (UniProt P60615); test: alpha-bungarotoxin binders on microarray, profiling panel, artefact control for SMM control protein annotation, biochemical, small-molecule microarray, Alexa647 label, 635/667 nm fluorescence (AID 1117); conditions: alpha-BTX-A647 binding fluorescence, higher = more signal
Chain of Alpha-bungarotoxin (Bungarus multicinctus) (P60615 whole entry, looked up): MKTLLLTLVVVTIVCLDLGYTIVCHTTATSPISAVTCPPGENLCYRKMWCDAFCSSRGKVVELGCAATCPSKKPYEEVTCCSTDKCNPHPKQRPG

Chain of Left-right determination factor 2 (Homo sapiens) (O00292 whole entry, looked up): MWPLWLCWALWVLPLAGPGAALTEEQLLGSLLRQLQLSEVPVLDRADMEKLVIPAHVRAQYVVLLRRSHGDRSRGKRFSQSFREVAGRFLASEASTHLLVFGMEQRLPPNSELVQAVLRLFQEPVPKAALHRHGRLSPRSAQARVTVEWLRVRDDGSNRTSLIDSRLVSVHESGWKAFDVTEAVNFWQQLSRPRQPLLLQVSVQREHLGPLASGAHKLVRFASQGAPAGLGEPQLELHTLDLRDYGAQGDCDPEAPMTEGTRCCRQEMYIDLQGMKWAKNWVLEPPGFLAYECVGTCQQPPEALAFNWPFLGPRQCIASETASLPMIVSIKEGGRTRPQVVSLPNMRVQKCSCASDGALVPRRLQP
Chain of Fibroblast growth factor 10 (Homo sapiens) (O15520 whole entry, looked up): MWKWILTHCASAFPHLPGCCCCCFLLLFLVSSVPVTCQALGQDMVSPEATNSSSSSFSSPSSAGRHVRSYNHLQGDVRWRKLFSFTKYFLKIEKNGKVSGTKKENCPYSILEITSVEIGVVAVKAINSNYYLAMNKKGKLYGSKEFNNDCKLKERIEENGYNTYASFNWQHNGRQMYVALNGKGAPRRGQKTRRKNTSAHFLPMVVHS
Chain of Follistatin-related protein 3 (Homo sapiens) (O95633 whole entry, looked up): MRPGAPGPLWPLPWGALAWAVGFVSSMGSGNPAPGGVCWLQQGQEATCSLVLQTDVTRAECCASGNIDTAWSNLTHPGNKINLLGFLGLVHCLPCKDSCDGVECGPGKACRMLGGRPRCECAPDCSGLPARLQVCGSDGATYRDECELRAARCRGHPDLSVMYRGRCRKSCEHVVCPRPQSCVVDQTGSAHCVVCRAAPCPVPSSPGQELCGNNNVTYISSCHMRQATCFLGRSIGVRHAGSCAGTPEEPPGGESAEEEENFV
Chain of Torsin-1A-interacting protein 1 (Homo sapiens) (Q5JTV8 whole entry, looked up): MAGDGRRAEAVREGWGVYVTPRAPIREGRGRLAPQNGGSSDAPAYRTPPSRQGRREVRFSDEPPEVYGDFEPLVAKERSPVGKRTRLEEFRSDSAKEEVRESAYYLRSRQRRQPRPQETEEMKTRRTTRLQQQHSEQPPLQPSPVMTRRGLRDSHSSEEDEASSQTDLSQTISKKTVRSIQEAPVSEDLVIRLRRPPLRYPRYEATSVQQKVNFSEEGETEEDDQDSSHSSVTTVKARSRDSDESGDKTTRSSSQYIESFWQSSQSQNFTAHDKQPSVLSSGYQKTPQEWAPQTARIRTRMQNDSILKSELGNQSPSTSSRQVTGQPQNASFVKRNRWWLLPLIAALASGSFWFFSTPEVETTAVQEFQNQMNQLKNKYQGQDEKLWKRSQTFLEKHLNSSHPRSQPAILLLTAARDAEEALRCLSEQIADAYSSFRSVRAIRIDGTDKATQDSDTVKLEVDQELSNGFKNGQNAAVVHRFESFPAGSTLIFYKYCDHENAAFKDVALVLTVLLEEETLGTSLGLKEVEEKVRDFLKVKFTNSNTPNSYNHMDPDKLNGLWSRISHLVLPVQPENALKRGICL
Chain of Dickkopf-related protein 1 (Homo sapiens) (O94907 whole entry, looked up): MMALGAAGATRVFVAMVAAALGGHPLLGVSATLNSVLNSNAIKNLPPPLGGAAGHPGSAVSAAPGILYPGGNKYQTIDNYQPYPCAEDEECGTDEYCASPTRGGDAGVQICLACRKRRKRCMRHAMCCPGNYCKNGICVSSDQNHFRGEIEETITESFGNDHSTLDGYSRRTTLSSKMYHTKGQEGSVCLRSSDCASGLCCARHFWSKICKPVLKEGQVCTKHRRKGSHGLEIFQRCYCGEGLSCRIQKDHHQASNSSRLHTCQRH
Chain of Epidermal growth factor receptor (Homo sapiens) (P00533 whole entry, looked up): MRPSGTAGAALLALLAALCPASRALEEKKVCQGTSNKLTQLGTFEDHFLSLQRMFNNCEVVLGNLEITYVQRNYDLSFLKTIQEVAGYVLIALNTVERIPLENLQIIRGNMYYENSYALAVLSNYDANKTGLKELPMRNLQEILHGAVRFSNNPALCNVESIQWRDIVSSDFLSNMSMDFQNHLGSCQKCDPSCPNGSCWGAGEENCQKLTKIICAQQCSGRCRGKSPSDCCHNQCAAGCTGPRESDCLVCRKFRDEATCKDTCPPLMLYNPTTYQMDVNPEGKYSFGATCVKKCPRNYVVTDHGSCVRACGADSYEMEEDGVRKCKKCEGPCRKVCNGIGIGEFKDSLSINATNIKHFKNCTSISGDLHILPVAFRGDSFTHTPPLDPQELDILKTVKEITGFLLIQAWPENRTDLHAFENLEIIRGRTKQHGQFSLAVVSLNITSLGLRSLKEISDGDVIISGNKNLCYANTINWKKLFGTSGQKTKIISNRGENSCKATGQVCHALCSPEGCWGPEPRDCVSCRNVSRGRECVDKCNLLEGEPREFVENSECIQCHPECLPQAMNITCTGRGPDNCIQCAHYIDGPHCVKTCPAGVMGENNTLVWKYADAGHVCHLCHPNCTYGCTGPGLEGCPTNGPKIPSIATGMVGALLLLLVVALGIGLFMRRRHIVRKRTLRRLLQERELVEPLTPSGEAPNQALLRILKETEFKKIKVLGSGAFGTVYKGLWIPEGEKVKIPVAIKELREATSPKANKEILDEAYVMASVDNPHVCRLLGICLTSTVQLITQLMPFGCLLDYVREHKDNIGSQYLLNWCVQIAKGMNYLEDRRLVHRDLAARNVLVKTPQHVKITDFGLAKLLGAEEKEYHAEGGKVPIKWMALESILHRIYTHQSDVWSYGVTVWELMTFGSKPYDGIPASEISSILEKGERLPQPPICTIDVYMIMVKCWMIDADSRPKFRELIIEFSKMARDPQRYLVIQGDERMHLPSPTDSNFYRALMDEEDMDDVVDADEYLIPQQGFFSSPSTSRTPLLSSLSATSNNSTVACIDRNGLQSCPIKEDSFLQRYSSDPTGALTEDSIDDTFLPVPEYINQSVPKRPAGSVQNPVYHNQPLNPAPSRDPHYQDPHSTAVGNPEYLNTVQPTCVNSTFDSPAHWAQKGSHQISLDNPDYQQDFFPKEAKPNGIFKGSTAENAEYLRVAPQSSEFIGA

Compound	composite z-score [1]	composite z-score [2]	composite z-score [3]	z-score [4]	composite z-score [5]	composite z-score [6]	composite z-score [7]	composite z-score [8]	composite z-score [9]	composite z-score [10]	composite z-score [11]	z-score [12]	composite z-score [13]	composite z-score [14]	composite z-score [15]	composite z-score [16]	composite z-score [17]	composite z-score [18]	composite z-score [19]	composite z-score [20]
COc1ccccc1CN1C(=O)c2ccccc2[C@@H](C(=O)NCC(C)C)[C@@H]1c1ccc(CO)cc1	1.05	0.543	0.705	-0.8 (inactive)	0.773	-0.0674	-0.318	0.0144	0.213	0.002	1.05	-0.541	0.13	0.139	-0.0968	-0.196	-0.776	-0.0069	0.741	-0.544
O=C1N(CCS(=O)(=O)c2ccccc2)Cc2ccccc2C[C@@]12COC(c1ccc(OCCCO)cc1)=N2	1.69	1.15	1.26	0.67 (inactive)	1.07	1.29	0.847	1.3	0.628	1.32	1.08	-2.31	0.906	0.303	0.87	0.0561	-0.0858	0.618	1.56	2.33
CCN(CC)c1ccc(N2CC=CC34O[C@@H]5/C=C\CCCOC(=O)C5[C@H]3C(=O)N(CCCCCO)[C@@H]4C2=O)cc1 (stereo not given in full)	0.643	0.123	0.397	0.643 (inactive)	-1.47	-1.4	-0.983	-1.42	-1.01	-0.399	-0.592	-0.376	-1.57	-1.06	-0.996	-0.203	-0.221	-0.254	0.424	-1.04
COC(=O)[C@@]1(Cc2ccc(OC)cc2)[C@H]2c3cc(C(=O)N4CCCC4)n(CCc4ccc(O)c(OC)c4)c3C[C@H]2CN1C(=O)c1ccccc1	-0.0995	0.527	1.09	-0.928 (inactive)	-0.317	-0.175	-0.481	-0.892	-1.13	1.04	0.333	-0.917	-0.448	0.346	0.225	0.114	0.03	1.03	0.39	0.184
COc1ccc([Si](C)(C)[C@@H]2[C@@H](CCO)O[C@]3(C(=O)N(Cc4ccccc4)c4ccc(N5CCCCC5=O)cc43)[C@H]2C)cc1	0.883	-0.107	-0.0137	-4.14 (inactive)	0.959	1.1	0.197	0.962	0.218	0.796	1.4	-5.21	0.489	0.972	0.0653	-0.122	-0.2	-0.352	0.678	1.08
C=C(/C(=C/C[C@@H](OC(=O)c1ccncc1)c1ccccc1OCCO)c1cnc2ccccc2c1)C(C)C	0.25	0.0171	-0.21	-2.43 (inactive)	1.55	1.29	1.23	1.61	0.413	1.77	1.4	-4.46	0.935	0.273	-0.531	0.0044	-0.195	0.0588	1.23	3.08
COCCOC(=O)N1C(=O)[C@@]2(c3cc(C#CCNC(N)=O)ccc31)[C@H](C(N)=O)[C@H]1C(=O)O[C@H](c3ccccc3)[C@H](c3ccccc3)N1[C@@H]2c1ccc(OCCO)cc1	1.05	0.0301	0.721	0.731 (inactive)	0.535	0.737	0.793	1.45	0.825	1.35	1.29	-1.11	0.582	0.701	0.257	-0.1	-0.156	0.271	1.03	0.617
CC(C)N1C(=O)c2ccccc2[C@](C)(C(=O)O)[C@@H]1c1ccc(CO)cc1	0.738	0.326	0.855	0.591 (inactive)	-0.756	-1.23	-1.35	-0.638	-1.06	0.532	-0.113	-0.169	-1.23	-0.198	0.531	-0.143	0.133	0.338	0.274	0.468
COCCOC(=O)N1C(=O)[C@@]2(c3cc(C#CC4(O)CCCCCC4)ccc31)[C@H](C(=O)N1CCN(c3ncccn3)CC1)[C@H]1C(=O)O[C@H](c3ccccc3)[C@H](c3ccccc3)N1[C@@H]2c1ccc(O)cc1	1.27	-0.127	0.227	-0.756 (inactive)	0.45	0.235	0.152	0.321	0.0884	0.921	0.958	-1.69	-0.28	1.56	1.05	0.0633	0.128	-0.261	1.53	1.61
COCC(=C=CC[C@@H](O)c1ccccc1OCCO)C[C@@H](O)COCc1ccccc1	0.72	0.724	0.167	-1.48 (inactive)	1.21	0.732	-1.19	-0.268	-0.466	1.24	-0.0562	-0.868	-0.522	1.16	0.0936	0.0158	0.536	0.998	2.56	-0.18
COC(=O)[C@@]1(Cc2ccccc2N=[N+]=[N-])N=C(c2ccc(OCCCO)cc2)O[C@H]1c1ccccc1	1.34	0.0665	0.87	2.25 (inactive)	0.818	-0.253	-0.285	0.666	-0.385	0.575	1.34	-3.38	-0.319	0.694	0.278	0.0136	0.0121	-0.466	1.37	0.873

Reference: PubChem BioAssay
